Out of some 5,500 compounds screened, about 2,000 (36%) were called active. Roughly 18% stayed inconclusive and do not appear here. Cut-off read from the data, not from the text of the source: active = normalized growth mostly below about 0.91 (no sharp cut-off); inconclusive = no clear call, values can overlap the other calls; inactive = mostly above about 0.92. This is one part of the list.
Experiment: chemical genetic growth profiling, strain panel (AID 1159580);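 note: tested at 20 µM; growth read once vehicle control cultures reached saturation at 30 °C; 1 = growth at the plate median or of vehicle wells; lower values mean less growth of the strain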
Conditions: growth OD

Measured: normalized growth

CC(=O)[C@H]1CCC2C3CCC4=CC(=O)CC[C@]4(C)C3CC[C@@]21C (some centres not stated)
inactive: S. cerevisiae deletion strains, locus YJR075W, strain HOC1, active compounds read low 0.949 | S. cerevisiae deletion strains, locus YKL009W, strain mrt4, active compounds read low 0.914 | S. cerevisiae deletion strains, locus YKL068W, active compounds read low 0.947 | S. cerevisiae deletion strains, locus YKL160W, strain elf1, active compounds read low 0.913 | S. cerevisiae deletion strains, locus YKL190W, strain CNB1, active compounds read low 0.978 | S. cerevisiae deletion strains, locus YKR026C, strain gcn3, active compounds read low 0.981 | S. cerevisiae deletion strains, locus YKR091W, strain srl3, active compounds read low 0.977 | S. cerevisiae deletion strains, locus YLL001W, strain dnm1, active compounds read low 0.989 | S. cerevisiae deletion strains, locus YLL026W, active compounds read low 0.978 | S. cerevisiae deletion strains, locus YLL041C, strain sdh2, active compounds read low 0.977 | S. cerevisiae deletion strains, locus YLR027C, strain aat2, active compounds read low 0.95 | S. cerevisiae deletion strains, locus YLR058C, strain SHM2, active compounds read low 0.974 | S. cerevisiae deletion strains, locus YLR102C, strain apc9, active compounds read low 0.942 | S. cerevisiae deletion strains, locus YLR113W, strain HOG1, active compounds read low 0.958 | S. cerevisiae deletion strains, locus YLR221C, strain rsa3, active compounds read low 0.955 | S. cerevisiae deletion strains, locus YLR258W, strain gsy2, active compounds read low 0.962 | S. cerevisiae deletion strains, locus YLR330W, strain CHS5, active compounds read low 0.978 | S. cerevisiae deletion strains, locus YLR342W, strain FKS1 (second series), active compounds read low 0.814 | S. cerevisiae deletion strains, locus YLR342W, strain FKS1, active compounds read low 0.94 | S. cerevisiae deletion strains, locus YLR357W, strain rsc2, active compounds read low 1.05 | S. cerevisiae deletion strains, locus YLR370C, strain arc18, active compounds read low 0.957 | S. cerevisiae deletion strains, locus YLR384C, strain iki3, active compounds read low 0.968 | S. cerevisiae deletion strains, locus YML016C, strain PPZ1, active compounds read low 0.963 | S. cerevisiae deletion strains, locus YML120C, strain ndi1, active compounds read low 0.966 | S. cerevisiae deletion strains, locus YML124C, strain tub3, active compounds read low 0.942 | S. cerevisiae deletion strains, locus YMR058W, strain fet3, active compounds read low 0.923 | S. cerevisiae deletion strains, locus YMR125W, strain sto1, active compounds read low 0.942 | S. cerevisiae deletion strains, locus YMR129W, active compounds read low 0.976 | S. cerevisiae deletion strains, locus YMR231W, strain pep5, active compounds read low 0.96 | S. cerevisiae deletion strains, locus YMR263W, strain SAP30, active compounds read low 0.973 | S. cerevisiae deletion strains, locus YMR307W, strain GAS1, active compounds read low 0.78 | S. cerevisiae deletion strains, locus YNL067W, strain RPL9B, active compounds read low 0.952 | S. cerevisiae deletion strains, locus YNL128W, strain TEP1, active compounds read low 0.99 | S. cerevisiae deletion strains, locus YNL153C, strain GIM3, active compounds read low 0.967 | S. cerevisiae deletion strains, locus YNL183C, strain NPR1, active compounds read low 0.933 | S. cerevisiae deletion strains, locus YNL209W, strain ssb2, active compounds read low 0.991 | S. cerevisiae deletion strains, locus YNL233W, strain BNI4, active compounds read low 0.947 | S. cerevisiae deletion strains, locus YNL248C, strain rpa49, active compounds read low 0.94 | S. cerevisiae deletion strains, locus YNL250W, strain rad50, active compounds read low 0.917 | S. cerevisiae deletion strains, locus YNL322C, strain KRE1 (second series), active compounds read low 1 | S. cerevisiae deletion strains, locus YNL322C, strain KRE1, active compounds read low 0.989 | S. cerevisiae deletion strains, locus YNR049C, strain mso1, active compounds read low 0.975 | S. cerevisiae deletion strains, locus YOL006C, strain TOP1, active compounds read low 0.652 | S. cerevisiae deletion strains, locus YOL012C, strain htz1 0.798 | S. cerevisiae deletion strains, locus YOR001W, strain rrp6, active compounds read low 0.934 | S. cerevisiae deletion strains, locus YOR061W, strain CKA2, active compounds read low 0.964 | S. cerevisiae deletion strains, locus YOR069W, strain VPS5, active compounds read low 0.978 | S. cerevisiae deletion strains, locus YOR070C, strain gyp1, active compounds read low 0.955 | S. cerevisiae deletion strains, locus YOR080W, strain dia2, active compounds read low 0.993 | S. cerevisiae deletion strains, locus YOR083W, strain WHI5, active compounds read low 0.941 | S. cerevisiae deletion strains, locus YOR106W, strain vam3, active compounds read low 0.95 | S. cerevisiae deletion strains, locus YOR136W, strain idh2, active compounds read low 0.943 | S. cerevisiae deletion strains, locus YOR231W, strain MKK1, active compounds read low 0.937 | S. cerevisiae deletion strains, locus YOR265W, strain rbl2, active compounds read low 0.967 | S. cerevisiae deletion strains, locus YOR290C, strain snf2, active compounds read low 0.926 | S. cerevisiae deletion strains, locus YPL055C, strain LGE1, active compounds read low 0.929 | S. cerevisiae deletion strains, locus YPL106C, strain sse1, active compounds read low 1.05 | S. cerevisiae deletion strains, locus YPL240C, strain hsp82, active compounds read low 0.964 | S. cerevisiae deletion strains, locus YPL241C, strain CIN2, active compounds read low 0.977 | S. cerevisiae deletion strains, locus YPL256C, strain CLN2, active compounds read low 0.981 | S. cerevisiae deletion strains, locus YPR141C, strain kar3, active compounds read low 0.937 | S. cerevisiae deletion strains, locus YPR167C, strain met16, active compounds read low 0.945 | S. cerevisiae strains, strain wild type, active compounds read low 0.974
active: S. cerevisiae deletion strains, locus YKL085W, strain MDH1 (second series), active compounds read low 0.929 | S. cerevisiae deletion strains, locus YKL085W, strain MDH1, active compounds read low 0.929 | S. cerevisiae deletion strains, locus YKR001C, strain vps1, active compounds read low 0.704 | S. cerevisiae deletion strains, locus YLR039C, strain RIC1, active compounds read low 0.447 | S. cerevisiae deletion strains, locus YLR262C, strain YPT6 (second series), active compounds read low 0.475 | S. cerevisiae deletion strains, locus YLR262C, strain YPT6, active compounds read low 0.494 | S. cerevisiae deletion strains, locus YLR268W, strain sec22, active compounds read low 0.718 | S. cerevisiae deletion strains, locus YLR320W, strain mms22, active compounds read low 0.615 | S. cerevisiae deletion strains, locus YLR371W, strain rom2, active compounds read low 0.904 | S. cerevisiae deletion strains, locus YLR418C, strain cdc73, active compounds read low 0.441 | S. cerevisiae deletion strains, locus YML032C, strain rad52, active compounds read low 0.76 | S. cerevisiae deletion strains, locus YMR078C, strain ctf18, active compounds read low 0.724 | S. cerevisiae deletion strains, locus YMR205C, strain PFK2, active compounds read low 0.813 | S. cerevisiae deletion strains, locus YMR223W, strain ubp8, active compounds read low 0.782 | S. cerevisiae deletion strains, locus YNL071W, strain lat1, active compounds read low 0.632 | S. cerevisiae deletion strains, locus YNL271C, strain bni1, active compounds read low 0.889 | S. cerevisiae deletion strains, locus YNL298W, strain CLA4, active compounds read low 0.865 | S. cerevisiae deletion strains, locus YNL307C, strain MCK1, active compounds read low 0.185 | S. cerevisiae deletion strains, locus YNR052C, strain pop2, active compounds read low 0.733 | S. cerevisiae deletion strains, locus YOL147C, strain pex11, active compounds read low 0.527 | S. cerevisiae deletion strains, locus YOR144C, strain elg1, active compounds read low 0.852 | S. cerevisiae deletion strains, locus YOR184W, strain ser1, active compounds read low 0.284 | S. cerevisiae deletion strains, locus YOR270C, strain vph1, active compounds read low 0.704 | S. cerevisiae deletion strains, locus YOR316C, strain cot1, active compounds read low 0.884 | S. cerevisiae deletion strains, locus YPL051W, strain arl3, active compounds read low 0.903 | S. cerevisiae deletion strains, locus YPL078C, strain atp4, active compounds read low 0.874 | S. cerevisiae deletion strains, locus YPR119W, strain clb2, active compounds read low 0.919 | S. cerevisiae deletion strains, locus YPR163C, strain tif3, active compounds read low 0.527 | S. cerevisiae deletion strains, strain wtn01, active compounds read low 0.789
